# Measured values reported in the supplement of paper PMC10105736.
# Unmarked numbers belong to inactive results.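 Rule for the calls: active = MAPPIT score above the 99th percentile of random reference set scores in the same batch; inactive = at or below it.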
# Tests used:
# Assay in all cases: MAPPIT interaction score (arbitrary units); higher = stronger binary interaction signal, active = hit call of the paper
# CG15545 = details: MAPPIT configuration: N-N; pair source set: Curagen_low_conf
# CG1640 = details: MAPPIT configuration: N-C; pair source set: screen_4
# Pex5 = details: MAPPIT configuration: N-N; pair source set: Curagen_low_conf
# CG17377 = details: MAPPIT configuration: N-C; pair source set: screen_4
# CG32817 = details: MAPPIT configuration: N-N; pair source set: screen_2
# Mst87F = details: MAPPIT configuration: N-N; pair source set: screen_2
# CG14044 = details: MAPPIT configuration: N-N; pair source set: Finley_Y2H
# CG4116 = details: MAPPIT configuration: N-N; pair source set: Curagen_high_conf
# CG2120 = details: MAPPIT configuration: N-C; pair source set: screen_3
# Odj = details: MAPPIT configuration: N-N; pair source set: screen_2
# caup = details: MAPPIT configuration: N-C; pair source set: screen_3
# CG3703 = details: MAPPIT configuration: N-N; pair source set: Finley_Y2H
# Arpc3A = details: pair source set: Lit-BM-16
# CG31406 = details: pair source set: RRS
# Hakai = details: MAPPIT configuration: N-N; pair source set: DPIM
# Lkb1 = details: MAPPIT configuration: N-N; pair source set: DPIM
# RnrS = details: MAPPIT configuration: N-N; pair source set: DPIM
# bai = details: MAPPIT configuration: N-N; pair source set: DPIM
# mRpS24 = details: MAPPIT configuration: N-N; pair source set: DPIM
# scf = details: MAPPIT configuration: N-N; pair source set: DPIM
# C15 = details: MAPPIT configuration: N-N; pair source set: Lit-BS-16
# CG8173 = details: MAPPIT configuration: N-N; pair source set: screen_1
# Vsx2 = details: MAPPIT configuration: N-N; pair source set: screen_2
# CG44250 = details: MAPPIT configuration: N-N; pair source set: screen_2
# lwr = details: MAPPIT configuration: N-N
# Atg1 = details: MAPPIT configuration: N-N; pair source set: Finley_Y2H
# CG5111 = details: MAPPIT configuration: N-C; pair source set: screen_3
# CG31740 = details: MAPPIT configuration: N-N; pair source set: screen_2
# CG4250 = details: MAPPIT configuration: N-C; pair source set: screen_4
# lms = details: MAPPIT configuration: N-N; pair source set: screen_1
# CG14985 = details: MAPPIT configuration: N-N; pair source set: screen_2
# CG46385 = details: MAPPIT configuration: N-N; pair source set: screen_1
# CG7011 = details: MAPPIT configuration: N-N; pair source set: Lit-BS-16
# CG8997 = details: MAPPIT configuration: N-N; pair source set: Finley_Y2H
# CG4619 = details: MAPPIT configuration: N-N; pair source set: DPIM
# CG12567 = details: MAPPIT configuration: N-N; pair source set: Finley_Y2H
# mRpL47 = details: MAPPIT configuration: N-N; pair source set: Finley_Y2H
# CG3517 = details: MAPPIT configuration: N-N; pair source set: screen_1
# CG1607 = details: MAPPIT configuration: N-N; pair source set: DPIM
# PGAP5 = details: MAPPIT configuration: N-N; pair source set: Finley_Y2H
# Gmppa = details: MAPPIT configuration: N-N; pair source set: Curagen_high_conf
# CG9536 = details: MAPPIT configuration: N-N; pair source set: DPIM
# Ktl = details: MAPPIT configuration: N-N; pair source set: screen_2
# Tina-1 = details: MAPPIT configuration: N-N; pair source set: DPIM
# PAN3 = details: MAPPIT configuration: N-N; pair source set: screen_1
# l(3)05822 = details: MAPPIT configuration: N-N; pair source set: screen_2
# mad2 = details: MAPPIT configuration: N-N; pair source set: Finley_Y2H
# Reph = details: MAPPIT configuration: N-C; pair source set: Lit-BM-16
# pan = details: MAPPIT configuration: N-N; pair source set: Finley_Y2H
# Src64B = details: MAPPIT configuration: N-N; pair source set: Lit-BS-16
# Nost = details: MAPPIT configuration: N-N; pair source set: Curagen_high_conf
# chn = details: MAPPIT configuration: N-N; pair source set: Curagen_low_conf
# D = details: MAPPIT configuration: N-N; pair source set: Finley_Y2H
# Mlf = details: pair source set: Lit-BM-16
# Nup93-1 = details: MAPPIT configuration: N-N; pair source set: Curagen_low_conf
# apt = details: MAPPIT configuration: N-N; pair source set: Curagen_low_conf
# RfC3 = details: pair source set: Lit-BM-16
# CG9132 = details: MAPPIT configuration: N-N; pair source set: Finley_Y2H
# CkIIalpha = details: MAPPIT configuration: N-N; pair source set: Lit-BM-16
# Prx2 = details: MAPPIT configuration: N-N; pair source set: Curagen_high_conf
# Doa = details: MAPPIT configuration: N-N; pair source set: Finley_Y2H
# Smg6 = details: MAPPIT configuration: N-N; pair source set: Finley_Y2H
# Srp54 = details: MAPPIT configuration: N-N; pair source set: Finley_Y2H
# CG9775 = details: MAPPIT configuration: N-N; pair source set: DPIM
# Eno = details: MAPPIT configuration: N-N; pair source set: Lit-BM-16
# MESK2 = details: MAPPIT configuration: N-N; pair source set: Lit-BS-16
# su(Hw) = details: MAPPIT configuration: N-N; pair source set: DPIM
# CG9986 = details: MAPPIT configuration: N-N; pair source set: Lit-BS-16
# HP1e = details: MAPPIT configuration: N-N; pair source set: Lit-BS-16
# Nup50 = details: pair source set: Lit-BM-16
# Sec24CD = details: MAPPIT configuration: N-N; pair source set: Lit-BS-16
# 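Note: HEK293T cells with Epo stimulation, STAT-responsive firefly luciferase reporter, fold induction versus unstimulated cells divided by the larger fold induction of two negative controls lacking either bait or prey.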
# Chain of dsx (chain, as listed by the source): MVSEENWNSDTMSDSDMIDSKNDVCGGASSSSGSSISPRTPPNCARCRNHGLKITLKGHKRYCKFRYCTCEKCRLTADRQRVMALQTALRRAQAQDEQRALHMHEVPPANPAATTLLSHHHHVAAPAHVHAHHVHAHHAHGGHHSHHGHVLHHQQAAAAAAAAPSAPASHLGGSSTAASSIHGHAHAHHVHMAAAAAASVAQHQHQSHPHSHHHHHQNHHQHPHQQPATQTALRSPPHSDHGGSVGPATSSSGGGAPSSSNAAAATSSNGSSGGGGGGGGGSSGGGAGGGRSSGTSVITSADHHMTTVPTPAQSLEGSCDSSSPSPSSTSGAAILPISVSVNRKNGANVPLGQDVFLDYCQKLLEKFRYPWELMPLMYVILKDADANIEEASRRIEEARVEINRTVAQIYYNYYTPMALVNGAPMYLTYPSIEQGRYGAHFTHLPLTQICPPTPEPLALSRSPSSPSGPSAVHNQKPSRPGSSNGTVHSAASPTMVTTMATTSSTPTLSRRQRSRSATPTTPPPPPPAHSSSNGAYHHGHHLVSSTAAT
# Chain of Gsc (chain, as listed by the source): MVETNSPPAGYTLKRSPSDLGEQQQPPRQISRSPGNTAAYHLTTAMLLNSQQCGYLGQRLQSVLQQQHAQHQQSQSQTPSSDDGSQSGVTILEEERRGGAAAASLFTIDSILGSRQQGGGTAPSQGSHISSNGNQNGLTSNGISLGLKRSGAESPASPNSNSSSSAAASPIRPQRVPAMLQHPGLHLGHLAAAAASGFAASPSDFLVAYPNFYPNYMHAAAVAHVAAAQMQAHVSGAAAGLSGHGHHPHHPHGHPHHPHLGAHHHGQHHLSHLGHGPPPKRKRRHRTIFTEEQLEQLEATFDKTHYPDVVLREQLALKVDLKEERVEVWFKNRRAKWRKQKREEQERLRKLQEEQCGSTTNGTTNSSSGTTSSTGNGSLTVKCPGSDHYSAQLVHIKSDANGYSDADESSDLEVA
# Chain of Doa (chain, as listed by the source): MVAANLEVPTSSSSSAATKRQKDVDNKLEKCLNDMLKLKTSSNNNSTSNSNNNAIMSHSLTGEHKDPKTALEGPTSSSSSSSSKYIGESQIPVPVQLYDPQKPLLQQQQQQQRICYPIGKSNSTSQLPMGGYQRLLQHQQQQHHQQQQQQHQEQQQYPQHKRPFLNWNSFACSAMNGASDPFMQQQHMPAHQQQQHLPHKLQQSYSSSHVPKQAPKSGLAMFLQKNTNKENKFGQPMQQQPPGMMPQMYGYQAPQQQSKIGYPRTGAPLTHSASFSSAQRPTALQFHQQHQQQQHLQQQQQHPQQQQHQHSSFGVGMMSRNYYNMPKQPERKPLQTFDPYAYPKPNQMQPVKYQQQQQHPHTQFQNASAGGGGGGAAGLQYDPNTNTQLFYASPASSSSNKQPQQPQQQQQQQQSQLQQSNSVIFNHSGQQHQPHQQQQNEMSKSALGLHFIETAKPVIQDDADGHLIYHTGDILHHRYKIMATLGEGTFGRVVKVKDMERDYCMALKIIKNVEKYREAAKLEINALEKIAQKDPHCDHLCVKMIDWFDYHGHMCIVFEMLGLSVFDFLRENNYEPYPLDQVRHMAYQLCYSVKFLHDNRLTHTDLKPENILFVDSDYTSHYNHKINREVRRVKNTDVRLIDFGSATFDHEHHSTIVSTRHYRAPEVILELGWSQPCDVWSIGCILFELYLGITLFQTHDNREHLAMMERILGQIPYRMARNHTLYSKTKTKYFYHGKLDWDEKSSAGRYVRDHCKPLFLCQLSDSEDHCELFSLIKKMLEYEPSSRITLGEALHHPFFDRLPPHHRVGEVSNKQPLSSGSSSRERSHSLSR
# Chain of bowl (chain, as listed by the source): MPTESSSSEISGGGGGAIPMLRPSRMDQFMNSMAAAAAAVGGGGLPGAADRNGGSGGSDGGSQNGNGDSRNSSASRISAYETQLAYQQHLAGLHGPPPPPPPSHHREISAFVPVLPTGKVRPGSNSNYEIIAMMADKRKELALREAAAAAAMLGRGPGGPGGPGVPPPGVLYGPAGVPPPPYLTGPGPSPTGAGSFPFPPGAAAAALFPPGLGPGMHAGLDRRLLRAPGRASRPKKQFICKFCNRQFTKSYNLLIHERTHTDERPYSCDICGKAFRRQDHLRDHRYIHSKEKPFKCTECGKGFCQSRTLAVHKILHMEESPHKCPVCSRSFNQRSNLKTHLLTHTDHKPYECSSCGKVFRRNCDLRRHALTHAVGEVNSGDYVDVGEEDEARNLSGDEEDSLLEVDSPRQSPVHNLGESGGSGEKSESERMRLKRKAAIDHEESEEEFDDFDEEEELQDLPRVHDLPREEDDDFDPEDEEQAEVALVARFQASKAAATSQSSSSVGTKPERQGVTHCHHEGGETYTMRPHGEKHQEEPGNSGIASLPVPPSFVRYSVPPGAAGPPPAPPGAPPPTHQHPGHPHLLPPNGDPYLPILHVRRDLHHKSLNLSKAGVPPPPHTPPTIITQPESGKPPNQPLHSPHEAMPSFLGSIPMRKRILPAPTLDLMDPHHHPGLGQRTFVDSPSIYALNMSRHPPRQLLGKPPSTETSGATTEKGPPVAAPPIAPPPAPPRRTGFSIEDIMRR
# Chain of Hsc70-1 (chain, as listed by the source): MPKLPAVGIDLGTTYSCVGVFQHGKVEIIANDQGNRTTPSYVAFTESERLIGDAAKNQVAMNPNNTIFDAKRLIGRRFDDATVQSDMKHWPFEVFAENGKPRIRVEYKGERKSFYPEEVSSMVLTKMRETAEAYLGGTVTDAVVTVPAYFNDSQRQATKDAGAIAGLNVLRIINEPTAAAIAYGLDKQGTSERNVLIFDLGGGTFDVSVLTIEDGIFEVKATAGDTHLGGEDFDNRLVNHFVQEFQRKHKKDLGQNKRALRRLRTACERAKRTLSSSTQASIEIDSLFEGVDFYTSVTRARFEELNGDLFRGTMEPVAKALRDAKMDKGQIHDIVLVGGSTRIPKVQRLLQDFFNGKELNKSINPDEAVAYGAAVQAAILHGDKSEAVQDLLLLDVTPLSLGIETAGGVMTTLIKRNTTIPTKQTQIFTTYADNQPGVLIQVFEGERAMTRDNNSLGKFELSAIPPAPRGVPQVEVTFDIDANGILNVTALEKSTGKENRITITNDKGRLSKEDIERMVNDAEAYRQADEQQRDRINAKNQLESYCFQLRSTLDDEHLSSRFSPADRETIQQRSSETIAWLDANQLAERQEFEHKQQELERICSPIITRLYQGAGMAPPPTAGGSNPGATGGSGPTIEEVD
# Chain of SmB (chain, as listed by the source): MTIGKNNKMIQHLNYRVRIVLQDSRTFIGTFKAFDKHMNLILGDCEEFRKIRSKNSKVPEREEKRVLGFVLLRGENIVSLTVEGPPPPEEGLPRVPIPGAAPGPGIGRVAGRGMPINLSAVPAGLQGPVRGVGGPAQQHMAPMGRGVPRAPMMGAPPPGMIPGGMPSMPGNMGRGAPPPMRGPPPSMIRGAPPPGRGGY
# Chain of Hsp70Aa (chain, as listed by the source): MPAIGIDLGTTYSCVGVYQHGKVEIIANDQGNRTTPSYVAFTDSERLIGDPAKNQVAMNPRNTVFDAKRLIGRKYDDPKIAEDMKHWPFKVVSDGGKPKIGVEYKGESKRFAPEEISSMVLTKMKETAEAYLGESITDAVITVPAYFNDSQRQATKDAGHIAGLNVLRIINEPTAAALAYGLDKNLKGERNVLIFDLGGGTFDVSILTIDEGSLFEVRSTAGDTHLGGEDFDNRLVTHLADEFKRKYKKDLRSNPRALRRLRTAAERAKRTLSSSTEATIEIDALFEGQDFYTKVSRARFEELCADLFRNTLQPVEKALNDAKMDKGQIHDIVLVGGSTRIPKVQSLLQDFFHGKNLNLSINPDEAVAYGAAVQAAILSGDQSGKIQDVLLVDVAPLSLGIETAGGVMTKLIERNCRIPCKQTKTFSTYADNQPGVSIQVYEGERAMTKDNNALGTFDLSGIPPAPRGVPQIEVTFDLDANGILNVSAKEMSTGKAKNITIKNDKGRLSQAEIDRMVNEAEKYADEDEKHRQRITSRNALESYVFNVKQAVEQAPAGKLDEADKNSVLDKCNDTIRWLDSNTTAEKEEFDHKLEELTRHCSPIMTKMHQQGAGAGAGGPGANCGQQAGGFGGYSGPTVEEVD
# Chain of Acam (chain, as listed by the source): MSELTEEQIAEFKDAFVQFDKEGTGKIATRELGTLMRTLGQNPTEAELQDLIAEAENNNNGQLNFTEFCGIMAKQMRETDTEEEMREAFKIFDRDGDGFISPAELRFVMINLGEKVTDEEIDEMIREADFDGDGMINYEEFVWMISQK
# Chain of Cyp1 (chain, as listed by the source): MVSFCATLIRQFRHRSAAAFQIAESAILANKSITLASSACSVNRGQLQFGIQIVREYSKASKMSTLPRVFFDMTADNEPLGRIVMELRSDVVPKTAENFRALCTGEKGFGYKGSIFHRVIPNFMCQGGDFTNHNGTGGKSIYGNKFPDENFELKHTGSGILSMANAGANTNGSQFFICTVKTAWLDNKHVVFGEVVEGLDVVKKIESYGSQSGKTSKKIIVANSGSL
# Chain of otp (chain, as listed by the source): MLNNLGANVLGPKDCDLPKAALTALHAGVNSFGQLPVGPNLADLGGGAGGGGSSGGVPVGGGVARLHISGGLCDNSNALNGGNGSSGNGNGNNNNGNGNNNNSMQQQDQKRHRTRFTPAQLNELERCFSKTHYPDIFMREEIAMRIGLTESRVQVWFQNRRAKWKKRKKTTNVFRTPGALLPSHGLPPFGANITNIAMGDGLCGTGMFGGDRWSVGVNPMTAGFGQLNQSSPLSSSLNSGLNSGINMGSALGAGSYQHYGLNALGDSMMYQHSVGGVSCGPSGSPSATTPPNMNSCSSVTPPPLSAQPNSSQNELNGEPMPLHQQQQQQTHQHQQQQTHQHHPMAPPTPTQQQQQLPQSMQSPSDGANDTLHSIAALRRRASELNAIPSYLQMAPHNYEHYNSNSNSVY
# Chain of RpL39 (chain, as listed by the source): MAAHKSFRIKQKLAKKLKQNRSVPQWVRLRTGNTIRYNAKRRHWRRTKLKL
substance,measurement,setting,value
RpL23,MAPPIT interaction score,CG15545,0.083
Acam,MAPPIT interaction score,CG1640,0.679
same,MAPPIT interaction score,Pex5,0.715
dsx,MAPPIT interaction score,CG17377,2.14
same,MAPPIT interaction score,CG32817,2.31
same,MAPPIT interaction score,Mst87F,4.59 (active)
zen,MAPPIT interaction score,CG14044,1.38
SmD1,MAPPIT interaction score,CG4116,-0.319
bowl,MAPPIT interaction score,CG2120,0.273
same,MAPPIT interaction score,Odj,-0.226
same,MAPPIT interaction score,caup,-0.0689
gsb-n,MAPPIT interaction score,CG3703,0.258
Arpc2,MAPPIT interaction score,Arpc3A; MAPPIT configuration: N-C,2.37
same,MAPPIT interaction score,Arpc3A; MAPPIT configuration: N-N,0.165
Hsc70-1,MAPPIT interaction score,CG31406; MAPPIT configuration: N-C,1.43
same,MAPPIT interaction score,CG31406; MAPPIT configuration: N-N,-0.111
same,MAPPIT interaction score,Hakai,0.323
same,MAPPIT interaction score,Lkb1,-0.0906
same,MAPPIT interaction score,RnrS,1
same,MAPPIT interaction score,bai,-0.235
same,MAPPIT interaction score,mRpS24,-0.169
same,MAPPIT interaction score,scf,1.56
bsh,MAPPIT interaction score,C15,0.102
otp,MAPPIT interaction score,CG8173,-0.108
same,MAPPIT interaction score,Vsx2,-0.232
cher,MAPPIT interaction score,CG44250,0.155
same,MAPPIT interaction score,lwr; pair source set: DPIM,-0.358
Rbp6,MAPPIT interaction score,Atg1,0.221
Abd-B,MAPPIT interaction score,CG5111,1.34
Gsc,MAPPIT interaction score,CG31740,3.16 (active)
same,MAPPIT interaction score,CG4250,1.43
same,MAPPIT interaction score,lms,-0.637
Vps60,MAPPIT interaction score,CG14985,0.0854
Poxm,MAPPIT interaction score,CG46385,1.84
same,MAPPIT interaction score,CG7011,0.0698
lark,MAPPIT interaction score,CG8997,1.37
pnr,MAPPIT interaction score,CG4619,3.3 (active)
prd,MAPPIT interaction score,CG12567,2.65
same,MAPPIT interaction score,mRpL47,0.0739
e(y)3,MAPPIT interaction score,CG3517,3.82 (active)
Fmr1,MAPPIT interaction score,CG1607,0.0271
Dfd,MAPPIT interaction score,PGAP5,0.749
Gmppb,MAPPIT interaction score,Gmppa,1.26
Arf1,MAPPIT interaction score,CG9536,0.397
same,MAPPIT interaction score,Ktl,2.35
same,MAPPIT interaction score,Tina-1,0.274
SmB,MAPPIT interaction score,PAN3,-0.24
same,MAPPIT interaction score,l(3)05822,0.0651
same,MAPPIT interaction score,mad2,-0.029
mnb,MAPPIT interaction score,Reph,1.38
Cdk5,MAPPIT interaction score,pan,-0.4
Pgi,MAPPIT interaction score,Src64B,-0.233
Src42A,MAPPIT interaction score,Nost,1.25
Hsp83,MAPPIT interaction score,chn,0.266
RpL39,MAPPIT interaction score,D,-0.321
DnaJ-1,MAPPIT interaction score,Mlf; MAPPIT configuration: N-C,1.44
same,MAPPIT interaction score,Mlf; MAPPIT configuration: N-N,0.787
Hrb98DE,MAPPIT interaction score,Nup93-1,-0.403
same,MAPPIT interaction score,apt,-0.399
RfC4,MAPPIT interaction score,RfC3; MAPPIT configuration: N-C,3.58
same,MAPPIT interaction score,RfC3; MAPPIT configuration: N-N,6.38 (active)
Gyc89Da,MAPPIT interaction score,CG9132,0.702
CkIIbeta,MAPPIT interaction score,CkIIalpha,3.04 (active)
Srx,MAPPIT interaction score,Prx2,-0.16
Doa,MAPPIT interaction score,Doa,1.07
same,MAPPIT interaction score,Smg6,1.25
same,MAPPIT interaction score,Srp54,-1.75
same,MAPPIT interaction score,lwr; pair source set: Finley_Y2H,-1.12
RpL4,MAPPIT interaction score,CG9775,-0.331
Cyp1,MAPPIT interaction score,Eno,0.063
same,MAPPIT interaction score,MESK2,0.0293
Non1,MAPPIT interaction score,su(Hw),0.589
Hsp70Aa,MAPPIT interaction score,CG9986,0.269
same,MAPPIT interaction score,HP1e,0.126
Pen,MAPPIT interaction score,Nup50; MAPPIT configuration: N-C,0.849
same,MAPPIT interaction score,Nup50; MAPPIT configuration: N-N,0.121
Jon99Cii,MAPPIT interaction score,Sec24CD,-0.28
